Laboratory results as given in PubChem BioAssay AID1491 (National Center for Advancing Translational Sciences (NCATS), 2009).
Records with an inconclusive call do not appear. The source made the active and inactive calls. The call rests on the fitted dose curve; in most records, active means well fitted inhibition curve with a large enough effect in the main read-out, with a control signal flat; inconclusive means small, poorly fitted or top-dose-only effect, or a change in a side signal; inactive means flat fitted curve, though single readings scatter.
Potency means the concentration at half of the fitted maximal effect.

The molecules below were run against Neuropeptide S receptor (Homo sapiens) (UniProt Q6W5P4) (assay: Confirmation Concentration-Response Assay for Antagonists of the Neuropeptide S Receptor: cAMP Signal Transduction). Conditions: CHO-NPSR cells, cAMP TR-FRET, antagonist mode; series mostly up to 22.3 µM.
Neuropeptide S receptor (Homo sapiens), sequence (Q6W5P4 whole entry, looked up): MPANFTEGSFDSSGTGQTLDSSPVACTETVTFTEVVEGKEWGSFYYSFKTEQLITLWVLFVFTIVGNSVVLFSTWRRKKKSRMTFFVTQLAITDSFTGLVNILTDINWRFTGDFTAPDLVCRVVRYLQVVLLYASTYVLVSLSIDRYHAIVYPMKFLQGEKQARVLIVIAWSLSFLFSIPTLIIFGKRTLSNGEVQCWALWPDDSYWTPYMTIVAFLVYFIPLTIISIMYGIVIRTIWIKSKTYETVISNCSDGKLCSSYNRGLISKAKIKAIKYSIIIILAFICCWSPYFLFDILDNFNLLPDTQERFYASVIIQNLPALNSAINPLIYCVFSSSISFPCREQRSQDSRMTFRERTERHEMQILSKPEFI
From the text: NIH Chemical Genomics Center [NCGC] NIH Molecular Libraries Probe Production centers Network [MLPCN] MLPCN Grant: X01-DA026210-01 Assay Submitter (PI): Heilig, Markus Alexander NCGC Assay Overview: Neuropeptide S receptor (NPSR), previously known as GPR154, is a recently de-orphanized G protein coupled receptor. Its endogenous ligand is the 20 amino acids peptide Neuropeptide S (NPS). […] NPS and its receptor are found in various tissues. Specifically they are highly expressed in brain areas that have been implicated in modulation of arousal, stress and anxiety. Central administration of NPS in mice produces an unusual profile of activity by inducing wakefulness and arousal, while at the same time suppressing anxiety. Therefore, NPSR may represent a novel drug target for the treatment of sleep and anxiety disorders. To identify NPSR antagonists, we developed a cell-based cAMP assay. NPS can stimulate the production of cAMP in Chinese hamster ovary cells stably expressing NPS receptor. This change in intracellular cAMP level can be detected by a homogeneous LANCE cAMP assay based on the TR-FRET (time resolved fluorescence resonance energy transfer) between a europium-labeled cAMP tracer complex and a cAMP-specific antibody labeled with Alexa Fluor 647. The europium-labeled cAMP tracer complex is formed by the tight interaction between Biotin-cAMP (b-cAMP) and streptavidin labeled with Europium-W8044 chelate (Eu-SA). Light pulse at 320 nm excites the europium of the cAMP tracer and the energy emitted is transferred to the Alexa molecule bound to the cAMP antibody, generating a TR-FRET signal at 665 nm. Residual energy from the europium will produce a light at 620 nm. The native unlabeled cAMP from cell lysates competes with the europium-cAMP tracer for antibody binding and reversely reduces the emission signal of Alexa by interrupting FRET between the two labeled molecules. Both emission signals from the FRET donor (620 nm) and the acceptor (665 nm) can be detected by a plate reader in the TRF mode. Expression of result in fluorescence ratio (665 nm/620 nm) helps to normalize differences due to cell density and reagent dispensing. This assay was successfully optimized to a 1536-well plate format. Select compounds from the primary screen (AID 1461) were chosen for confirmation based on potency, efficacy, SAR, and activity across other assays in PubChem and at NCGC. Other compounds are analogs of active compounds from the primary sceen.
NCGC Assay Protocol Summary: A Chinese hamster ovary (CHO) cell line stably expressing the NPS receptor (CHO-NPSR) was obtained from Dr. Heilig lab at NIAAA and maintained in F-12 Kaighn's media (Invitrogen, Carlsbad, CA, 21127) supplemented with 10 % FBS, 100 units/ml penicillin, 100 ug/ml streptomycin and 250 ug/ml geneticin at 37C, 5% CO2 in a humidified atmosphere. Before the assay, aliquots of cells were frozen and stored at -135C. The assay was performed in 1536-well format. Data are reported for both the ratio of the two emission wavelengths, and also for the component 'donor' channel, Em2=620. […] IC50 values were determined from concentration-response data modeled with the standard Hill equation. NPS 1536-well assay protocol: (1) Fresh or frozen CHO-NPSR cells were suspended in F-12 Kaighn's media supplemented with 10 % FBS, 100 units/ml penicillin and 100 ug/ml streptomycin. Cells were plated at 4 ul/well (1200 cells) to white, tissue culture treated 1536-well plates, and then cultured at 37C, 5 % CO2 for 16 to 30 hours. (2) Add 23 nl/well of compound in DMSO solution. The final titration for each compound was between 0.6 nM and 46 uM. (3) Add 1 ul of stimulation reagent (1X HBSS buffer, 5 mM HEPES, 0.1% BSA, 500 uM RO-201724 (Sigma-Aldrich, B8279), 1.5% Alexa 647-labeled anti-cAMP antibody (from Perkin Elmer), 100 nM NPS) (4) Incubation at 37C, 5 % CO2 for 60 min. (5) Add 1 ul/well detection reagent. […]
In the case of `CCOC(=O)c1c(-n2c(C)cc(C=C3C(=O)NC(=S)NC3=O)c2C)sc2c1CCCC2`, the Potency is reported as 10 µM (active). In the case of `Cc1cc(C=C2C(=O)NC(=S)NC2=O)c(C)n1-c1ccc2c(c1)OCO2`, the Potency is reported as 12.6 µM (active). In the case of `C=C1C(=O)O[C@@H]2C[C@@H](C)[C@@H]3C=CC(=O)[C@@]3(C)[C@@H](OC(=O)CC(=O)O[C@H]3[C@@H]4C(=C)C(=O)O[C@@H]4C[C@@H](C)[C@@H]4C=CC(=O)[C@]43C)[C@H]12`, the Potency is reported as 1 µM (active). `C[C@H]1CCCC(=O)CCCCCc2cc(O)cc(O)c2C(=O)O1` was tested, and the Potency was “inactive”. In the case of `Cn1ncnc2c(=O)n(C)c(=O)nc1-2`, the Potency is reported as “inactive”. With `CC(=O)Nc1cc([As](=O)(O)O)ccc1O` the Potency was “inactive”. `C=C(C=O)CC1CC(O)[C@]2(C)OC3CC4OC5C[C@]6(C)O[C@]7(C)CCC8OC9C[C@]%10(C)OC%11C(C)=CC(=O)OC%11CC%10OC9C[C@@H](C)C8OC7CC6O[C@]5(C)CC5OC5C4OC3CC2O1` (stereo partly specified) was tested, and the Potency was “inactive”. With `C=CCN1C(=O)/C(=C/c2cccs2)C(=O)NC1=S` the Potency was 11.2 µM (active). For `Cc1c(P(=S)(c2ccccc2)c2ccccc2)[n+]2ccccc2n1C`, the Potency was 1.12 µM (active). With `Cc1cccc(N2C(=O)NC(=O)/C(=C\c3cnn(-c4ccccc4)c3)C2=O)c1` the Potency was 10 µM (active). `CN(C)C(=S)SSC(=S)N(C)C` was tested, and the Potency was “inactive”.
